Reference: PubChem BioAssay (EPA / NIEHS)
Values joined by “and” are separate entries in the source; they are usually repeats but may differ in a detail not shown here. Identical values can stand only once. Records with an inconclusive call do not appear. A structure can be active in one record and inactive in another. Active and inactive are the calls of the source. How the source made its calls, unless noted: active means hit-call score of the fitted dose curve at least 0.9, where 1 is the maximum; inactive means score below 0.9.

Assays:
[1] = BSK_4H_Eotaxin3: BioMAP Diversity Plus: 4H Assay for Eotaxin 3 Biomarker Activity (AID 2283000); conditions: primary human endothelial cells (HUVEC); actives raise or lower the signal
Procedure, shortened: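 Chemicals were added to human umbilical vein endothelium cultures, and Eotaxin-3 was quantified by ELISA at 24 h. Values were derived by bidirectional fitting with DMSO serving as negative control and activity baseline.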

[2] = target: human Peroxisome Proliferator-activated Receptor alpha (PPARa), PPARA (gene 5465) (UniProt Q07869); test: ATG_PPARa_TRANS: Attagene TRANS-FACTORIAL HepG2 Assay for human Peroxisome Proliferator-activated Receptor alpha (PPARa) (AID 2283001; active means hit-call score of the fitted dose curve at least 0.9, where 1 is the maximum;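 on AC50: potency for gain of reporter signal over DMSO so agonist or activator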)
Chain of human Peroxisome Proliferator-activated Receptor alpha (PPARa), PPARA (gene 5465) (Q07869 whole entry, looked up, the tested form may be a part): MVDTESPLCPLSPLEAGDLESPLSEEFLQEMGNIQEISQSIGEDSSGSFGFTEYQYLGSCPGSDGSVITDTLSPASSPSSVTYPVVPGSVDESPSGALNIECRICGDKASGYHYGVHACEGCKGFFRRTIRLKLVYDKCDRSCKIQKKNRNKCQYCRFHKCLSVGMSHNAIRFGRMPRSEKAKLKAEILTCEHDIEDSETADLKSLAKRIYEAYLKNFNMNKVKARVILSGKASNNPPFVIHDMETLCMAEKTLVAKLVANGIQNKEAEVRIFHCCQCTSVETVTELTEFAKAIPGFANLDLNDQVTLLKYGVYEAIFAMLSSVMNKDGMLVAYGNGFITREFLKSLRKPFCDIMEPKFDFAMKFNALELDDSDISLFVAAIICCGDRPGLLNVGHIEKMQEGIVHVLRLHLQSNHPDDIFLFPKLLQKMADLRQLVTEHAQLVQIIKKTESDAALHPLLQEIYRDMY
Procedure, shortened: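 Reporter transcripts quantified by RT-PCR plus capillary electrophoresis after 24 h treatment, fitted upward relative to DMSO. Cells: human HepG2 transiently carrying multiple GAL4-UAS reporter units driven by NR-Gal4 chimeras.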

[3] = target: human Peroxisome Proliferator-activated Receptor delta (PPARd), PPARD (gene 5467) (UniProt Q03181); test: ATG_PPARd_TRANS: Attagene TRANS-FACTORIAL HepG2 Assay for human Peroxisome Proliferator-activated Receptor delta (PPARd) (AID 2283002; active means hit-call score of the fitted dose curve at least 0.9, where 1 is the maximum)
Chain of human Peroxisome Proliferator-activated Receptor delta (PPARd), PPARD (gene 5467) (Q03181 whole entry, looked up, the tested form may be a part): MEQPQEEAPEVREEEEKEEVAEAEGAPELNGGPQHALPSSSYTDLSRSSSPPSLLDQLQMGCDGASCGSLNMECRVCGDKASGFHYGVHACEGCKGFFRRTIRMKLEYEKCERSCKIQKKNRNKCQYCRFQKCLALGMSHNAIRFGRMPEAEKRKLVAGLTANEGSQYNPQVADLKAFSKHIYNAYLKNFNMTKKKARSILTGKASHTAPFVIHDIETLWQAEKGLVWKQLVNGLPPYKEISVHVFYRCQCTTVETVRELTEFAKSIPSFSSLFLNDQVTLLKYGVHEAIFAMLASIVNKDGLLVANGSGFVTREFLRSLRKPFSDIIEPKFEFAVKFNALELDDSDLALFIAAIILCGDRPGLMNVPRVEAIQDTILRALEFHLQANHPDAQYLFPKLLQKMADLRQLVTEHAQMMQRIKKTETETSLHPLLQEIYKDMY
Procedure, shortened: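 Transient HepG2 transfection (multiple GAL4-UAS RTUs, chimeric receptor-Gal4); 24 h dosing; total RNA → oligo(dT) RT → PCR → 6-FAM primer extension → HpaI cut → CE. Positive direction vs DMSO.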

[4] = read-out: Intercellular Adhesion Molecule 1 (ICAM1), ICAM1 (gene 3383); test: BSK_3C_ICAM1: BioMAP Diversity Plus: 3C Assay for Intercellular Adhesion Molecule 1 (ICAM1) Biomarker Activity (AID 2283003); conditions: primary human endothelial cells (HUVEC); actives raise or lower the signal
Procedure, shortened: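 Chemicals are dosed onto primary human umbilical vein endothelium (3C system). After 24 h, ICAM-1 is measured by ELISA, and responses are fitted bidirectionally relative to DMSO.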

[5] = BSK_3C_Proliferation: Cell Proliferation Assessment in the BioMAP Diversity Plus: 3C Assay (AID 2283006); conditions: primary human endothelial cells (HUVEC);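 on AC50: potency may reflect either rise or fall in cell number versus DMSO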
Procedure, shortened: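 Cells (human umbilical vein endothelial, sub-confluent) receive test chemical; after 48 h they are fixed in 10% trichloroacetic acid, stained with 0.1% SRB and read at 560 nm. Activity is referenced to DMSO, fitting increases and decreases.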

[6] = target: Peroxisome proliferator-activated receptor gamma (Homo sapiens) (UniProt P37231); test: ATG_PPARg_TRANS: Attagene TRANS-FACTORIAL HepG2 Assay for human Peroxisome Proliferator-activated Receptor-gamma (PPARg) (AID 2283007; active means hit-call score of the fitted dose curve at least 0.9, where 1 is the maximum)
Chain of Peroxisome proliferator-activated receptor gamma (Homo sapiens) (P37231 whole entry, looked up): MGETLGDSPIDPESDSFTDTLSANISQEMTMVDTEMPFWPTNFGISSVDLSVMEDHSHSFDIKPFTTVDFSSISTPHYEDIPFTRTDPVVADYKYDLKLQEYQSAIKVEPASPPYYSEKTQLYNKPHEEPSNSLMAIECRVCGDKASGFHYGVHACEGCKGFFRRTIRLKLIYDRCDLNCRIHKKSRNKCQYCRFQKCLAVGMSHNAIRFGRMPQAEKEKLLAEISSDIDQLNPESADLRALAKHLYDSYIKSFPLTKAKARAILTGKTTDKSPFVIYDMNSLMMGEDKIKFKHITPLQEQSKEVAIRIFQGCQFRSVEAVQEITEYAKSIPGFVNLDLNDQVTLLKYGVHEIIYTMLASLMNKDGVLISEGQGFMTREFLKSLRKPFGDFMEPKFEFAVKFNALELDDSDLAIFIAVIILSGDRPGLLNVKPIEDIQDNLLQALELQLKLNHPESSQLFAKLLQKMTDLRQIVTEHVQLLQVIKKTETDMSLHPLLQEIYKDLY
Procedure, shortened: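 Human hepatoma HepG2, transient MRTU transfection, 24 h treatment. mRNA reporter signal by RT-PCR plus capillary electrophoresis, fluorescence detection; fitted for increase over DMSO negative control.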

[7] = target: Nuclear receptor subfamily 1 group I member 2 (Homo sapiens) (UniProt O75469); test: ATG_PXR_TRANS: Attagene TRANS-FACTORIAL HepG2 Assay for human Pregnane X Receptor (PXR) (AID 2283008; active means hit-call score of the fitted dose curve at least 0.9, where 1 is the maximum)
Chain of Nuclear receptor subfamily 1 group I member 2 (Homo sapiens) (O75469 whole entry, looked up, the tested form may be a part): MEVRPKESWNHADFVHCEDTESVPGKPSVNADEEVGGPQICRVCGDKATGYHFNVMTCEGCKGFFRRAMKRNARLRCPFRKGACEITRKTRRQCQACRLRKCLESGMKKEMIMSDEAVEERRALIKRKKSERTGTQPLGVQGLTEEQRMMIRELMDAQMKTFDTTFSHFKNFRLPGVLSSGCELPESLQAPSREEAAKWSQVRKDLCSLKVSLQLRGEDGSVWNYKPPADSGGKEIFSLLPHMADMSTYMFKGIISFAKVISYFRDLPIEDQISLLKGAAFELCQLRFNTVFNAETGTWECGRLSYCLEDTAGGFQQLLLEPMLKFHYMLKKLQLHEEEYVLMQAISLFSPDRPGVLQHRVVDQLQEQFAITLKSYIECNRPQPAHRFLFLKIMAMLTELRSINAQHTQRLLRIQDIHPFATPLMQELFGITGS
Procedure, shortened: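 Trans-factorial format: exogenous NR-Gal4 fusion activity, not endogenous factor, in transfected human HepG2 liver cells. After 24 h dosing, RNA isolated, reverse-transcribed, amplified and resolved by capillary electrophoresis; induction scored versus DMSO.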

[8] = target: human Retinoic Acid Receptor gamma (RARg), RARG (gene 5916) (UniProt P13631); test: ATG_RARg_TRANS: Attagene TRANS-FACTORIAL HepG2 Assay for human Retinoic Acid Receptor gamma (RARg) (AID 2283009; active means hit-call score of the fitted dose curve at least 0.9, where 1 is the maximum)
Chain of human Retinoic Acid Receptor gamma (RARg), RARG (gene 5916) (P13631 whole entry, looked up, the tested form may be a part): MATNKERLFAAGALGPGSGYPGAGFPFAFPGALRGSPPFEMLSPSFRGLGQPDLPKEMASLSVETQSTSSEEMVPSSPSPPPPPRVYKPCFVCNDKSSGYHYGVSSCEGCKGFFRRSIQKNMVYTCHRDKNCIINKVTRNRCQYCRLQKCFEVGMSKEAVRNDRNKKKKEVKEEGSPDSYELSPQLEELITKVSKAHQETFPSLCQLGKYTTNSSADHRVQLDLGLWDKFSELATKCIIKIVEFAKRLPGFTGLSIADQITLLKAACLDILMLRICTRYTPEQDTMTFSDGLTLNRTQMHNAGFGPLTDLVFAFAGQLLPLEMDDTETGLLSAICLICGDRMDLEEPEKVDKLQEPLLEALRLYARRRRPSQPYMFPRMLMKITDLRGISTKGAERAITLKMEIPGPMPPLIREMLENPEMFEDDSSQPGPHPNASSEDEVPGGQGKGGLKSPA
Procedure, shortened: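 TRANS format measured activity of exogenous NR-GAL4 fusion (RARg) in transfected HepG2 liver cells after 24 h dosing. Induced reporter RNA was detected by RT-PCR/capillary electrophoresis fluorescence, analysed in the positive direction against DMSO.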

[9] = target: Retinoic acid receptor RXR-alpha (Homo sapiens) (UniProt P19793); test: ATG_RXRa_TRANS: Attagene TRANS-FACTORIAL HepG2 Assay for human Retinoid X Receptor alpha (RXRa) (AID 2283012; active means hit-call score of the fitted dose curve at least 0.9, where 1 is the maximum)
Chain of Retinoic acid receptor RXR-alpha (Homo sapiens) (P19793 whole entry, looked up, the tested form may be a part): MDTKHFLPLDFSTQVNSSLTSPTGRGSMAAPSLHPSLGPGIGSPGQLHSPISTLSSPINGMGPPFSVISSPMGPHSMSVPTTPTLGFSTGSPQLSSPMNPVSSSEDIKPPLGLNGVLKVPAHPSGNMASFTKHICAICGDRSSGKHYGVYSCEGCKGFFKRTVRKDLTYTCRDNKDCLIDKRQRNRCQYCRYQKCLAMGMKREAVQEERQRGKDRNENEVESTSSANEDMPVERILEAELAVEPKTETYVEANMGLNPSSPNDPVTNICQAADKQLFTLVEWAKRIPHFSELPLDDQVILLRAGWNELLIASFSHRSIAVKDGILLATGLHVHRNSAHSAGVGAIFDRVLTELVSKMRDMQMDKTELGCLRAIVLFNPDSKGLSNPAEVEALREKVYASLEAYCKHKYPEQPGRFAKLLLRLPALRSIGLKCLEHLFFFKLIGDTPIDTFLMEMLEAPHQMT
Procedure, shortened: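 Measures exogenous chimeric NR-GAL4 activity in transfected HepG2 liver cells after 24 h of dosing. Induced reporter mRNA was detected by RT-PCR with capillary electrophoresis, and gain of signal was analysed against DMSO.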

[10] = target: human Thyroid Receptor alpha (THRa1), THRA (gene 7067) (UniProt P10827); test: ATG_THRa1_TRANS: Attagene TRANS-FACTORIAL HepG2 Assay for human Thyroid Receptor alpha (THRa1) (AID 2283014; active means hit-call score of the fitted dose curve at least 0.9, where 1 is the maximum)
Chain of human Thyroid Receptor alpha (THRa1), THRA (gene 7067) (P10827 whole entry, looked up, the tested form may be a part): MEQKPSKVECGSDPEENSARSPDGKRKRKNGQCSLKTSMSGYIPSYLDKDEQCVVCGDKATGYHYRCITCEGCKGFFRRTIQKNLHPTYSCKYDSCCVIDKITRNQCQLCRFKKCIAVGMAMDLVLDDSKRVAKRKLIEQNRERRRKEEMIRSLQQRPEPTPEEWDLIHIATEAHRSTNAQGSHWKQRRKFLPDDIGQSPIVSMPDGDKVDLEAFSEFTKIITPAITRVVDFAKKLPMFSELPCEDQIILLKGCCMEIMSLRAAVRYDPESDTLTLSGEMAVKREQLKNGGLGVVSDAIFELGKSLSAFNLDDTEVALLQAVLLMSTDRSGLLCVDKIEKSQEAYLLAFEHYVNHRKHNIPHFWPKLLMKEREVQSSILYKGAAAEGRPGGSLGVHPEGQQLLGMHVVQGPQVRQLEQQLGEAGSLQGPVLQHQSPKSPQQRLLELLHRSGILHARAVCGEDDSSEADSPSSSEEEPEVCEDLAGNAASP
Procedure, shortened: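 Reporter transcript induction, read by capillary electrophoresis of 6-FAM-labelled RT-PCR products, reflects activity of a transfected THRa1-Gal4 fusion in HepG2 liver cells. Cells were dosed for 24 h; activity was fitted in the positive direction against DMSO.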

[11] = read-out: E-selectin (Homo sapiens) (UniProt P16581); test: BSK_3C_Eselectin: BioMAP Diversity Plus: 3C Assay for Eselectin Biomarker Activity (AID 2283015); conditions: primary human endothelial cells (HUVEC); actives raise or lower the signal
Procedure, shortened: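 ELISA read-out of E-selectin on endothelial monolayers after 24 h chemical treatment. Human umbilical vein primary cells served as the system, with DMSO defining baseline activity for bidirectional fitting.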

[12] = read-out: Interleukin-1 alpha (IL1a), IL1A (gene 3552); test: BSK_BE3C_IL1a: BioMAP Diversity Plus: BE3C Assay for Interleukin-1 alpha (IL1a) Biomarker Activity (AID 2283016); conditions: primary human bronchial epithelial cells; actives raise or lower the signal
Procedure, shortened: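 Signal from IL-1a ELISA, taken 24 h after chemical dosing of human bronchial epithelial cells, is compared with DMSO as baseline using bidirectional curve fitting.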

[13] = read-out: Monocyte Chemoattractant Protein-1 (MCP1), CCL2 (gene 6347); test: BSK_3C_MCP1: BioMAP Diversity Plus: 3C Assay for Monocyte Chemoattractant Protein-1 (MCP1) Biomarker Activity (AID 2283017); conditions: primary human endothelial cells (HUVEC); actives raise or lower the signal
Procedure, shortened: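 ELISA read-out of MCP-1 from human umbilical vein endothelial cell cultures harvested 24 h post-dosing. Gain or loss of signal was fitted relative to DMSO.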

[14] = read-out: Monocyte Chemoattractant Protein-1 (MCP1), CCL2 (gene 6347); test: BSK_4H_MCP1: BioMAP Diversity Plus: 4H Assay for Monocyte Chemoattractant Protein-1 (MCP1) Biomarker Activity (AID 2283018); conditions: primary human endothelial cells (HUVEC); actives raise or lower the signal
Procedure, shortened: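 Endothelial cells from umbilical vein were treated with test chemical, then after 24 h MCP-1 levels were quantified by ELISA; endpoint values came from bidirectional fitting with DMSO as baseline of activity.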

[15] = read-out: Human Leukocyte Antigen - DR isotype (HLADR), HLA-DRA (gene 3122); test: BSK_3C_HLADR: BioMAP Diversity Plus: 3C Assay for Human Leukocyte Antigen - DR isotype (HLADR) Biomarker Activity (AID 2283019); conditions: primary human endothelial cells (HUVEC); actives raise or lower the signal
Procedure, shortened: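 ELISA readout of surface HLA-DR on human umbilical vein endothelium, taken 24 h after chemical treatment. Gain- and loss-of-signal were both fitted relative to DMSO.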

[16] = target: human Retinoid X Receptor beta (RXRb), RXRB (gene 6257) (UniProt P28702); test: ATG_RXRb_TRANS: Attagene TRANS-FACTORIAL HepG2 Assay for human Retinoid X Receptor beta (RXRb) (AID 2283013; active means hit-call score of the fitted dose curve at least 0.9, where 1 is the maximum)
Chain of human Retinoid X Receptor beta (RXRb), RXRB (gene 6257) (P28702 whole entry, looked up, the tested form may be a part): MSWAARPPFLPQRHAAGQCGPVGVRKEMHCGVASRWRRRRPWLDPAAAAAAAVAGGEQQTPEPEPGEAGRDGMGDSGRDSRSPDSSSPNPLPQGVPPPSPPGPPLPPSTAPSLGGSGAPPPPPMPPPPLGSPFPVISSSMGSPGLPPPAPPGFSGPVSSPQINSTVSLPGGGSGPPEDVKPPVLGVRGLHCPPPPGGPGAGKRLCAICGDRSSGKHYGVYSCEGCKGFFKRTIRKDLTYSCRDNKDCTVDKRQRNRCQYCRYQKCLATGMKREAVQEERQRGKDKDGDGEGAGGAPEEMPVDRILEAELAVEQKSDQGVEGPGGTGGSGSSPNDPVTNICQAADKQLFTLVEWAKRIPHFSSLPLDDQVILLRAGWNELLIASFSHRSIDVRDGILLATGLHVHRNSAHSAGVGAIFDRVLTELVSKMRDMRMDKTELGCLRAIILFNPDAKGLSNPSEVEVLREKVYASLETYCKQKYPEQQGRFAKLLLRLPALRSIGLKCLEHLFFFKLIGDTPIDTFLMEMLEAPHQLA
Procedure, shortened: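 Chimeric receptor-Gal4 activity was assessed in transiently transfected human HepG2 cells after 24 h exposure. Transcripts from GAL4-UAS reporters were quantified by fluorescent RT-PCR and capillary electrophoresis, with DMSO as negative control and baseline.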

[17] = target: human RAR-related Orphan Receptor beta (RORb), RORB (gene 6096) (UniProt Q92753); test: ATG_RORb_TRANS: Attagene TRANS-FACTORIAL HepG2 Assay for human RAR-related Orphan Receptor beta (RORb) (AID 2283010; active means hit-call score of the fitted dose curve at least 0.9, where 1 is the maximum)
Procedure, shortened: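 Transfect HepG2 with multiple GAL4-UAS reporter transcription units; dose chemicals for 24 h; isolate RNA, reverse-transcribe and PCR-amplify reporter sequences; label, digest and resolve fragments by capillary electrophoresis; fit increases relative to DMSO.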

[18] = target: human RAR-related Orphan Receptor gamma (RORg), RORC (gene 6097) (UniProt P51449); test: ATG_RORg_TRANS: Attagene TRANS-FACTORIAL HepG2 Assay for human RAR-related Orphan Receptor gamma (RORg) (AID 2283011; active means hit-call score of the fitted dose curve at least 0.9, where 1 is the maximum)
Chain of human RAR-related Orphan Receptor gamma (RORg), RORC (gene 6097) (P51449 whole entry, looked up, the tested form may be a part): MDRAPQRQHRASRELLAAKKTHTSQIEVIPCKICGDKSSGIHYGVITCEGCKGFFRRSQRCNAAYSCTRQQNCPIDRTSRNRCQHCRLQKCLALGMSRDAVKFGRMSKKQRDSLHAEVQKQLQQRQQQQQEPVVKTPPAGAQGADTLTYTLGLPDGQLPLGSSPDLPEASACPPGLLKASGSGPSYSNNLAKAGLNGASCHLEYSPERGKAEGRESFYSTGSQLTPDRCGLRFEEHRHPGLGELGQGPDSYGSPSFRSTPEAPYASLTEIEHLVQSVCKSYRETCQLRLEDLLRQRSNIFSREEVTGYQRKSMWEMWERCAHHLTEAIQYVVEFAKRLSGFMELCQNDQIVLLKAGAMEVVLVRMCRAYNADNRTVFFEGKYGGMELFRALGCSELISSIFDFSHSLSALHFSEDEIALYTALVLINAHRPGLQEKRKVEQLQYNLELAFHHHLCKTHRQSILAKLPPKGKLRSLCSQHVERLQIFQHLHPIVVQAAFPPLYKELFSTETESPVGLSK
Procedure, shortened: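 First, HepG2 liver cells were transfected with GAL4-UAS-driven reporter constructs and the RORg-Gal4 fusion. Next, they were treated with chemical for 24 h. Finally, reporter mRNA was quantified by RT-PCR and capillary electrophoresis, with upward activity fitted against DMSO.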

[19] = target: human Retinoic Acid Receptor beta (RARb), RARB (gene 5915) (UniProt P10826); test: ATG_RARb_TRANS: Attagene TRANS-FACTORIAL HepG2 Assay for human Retinoic Acid Receptor beta (AID 2283004; active means hit-call score of the fitted dose curve at least 0.9, where 1 is the maximum)
Procedure, shortened: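 Transient transfection of HepG2 with multiple reporter units → chemical dosing, 24 h → total RNA isolation → RT with oligo(dT) → reporter-specific PCR, 6-FAM primer extension, HpaI digest → capillary electrophoresis. Positive direction vs DMSO control.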

[20] = target: Retinoic acid receptor alpha (Homo sapiens) (UniProt P10276); test: ATG_RARa_TRANS: Attagene TRANS-FACTORIAL HepG2 Assay for human Retinoic Acid Receptor alpha (RARa) (AID 2283005; active means hit-call score of the fitted dose curve at least 0.9, where 1 is the maximum)
Procedure, shortened: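 Reporter transcripts, measured by RT-PCR with fluorescent labeling and capillary electrophoresis after 24 h dosing, reflect activity of an exogenous human RARa–GAL4 fusion in transiently transfected HepG2. Fitted for increase relative to DMSO.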

Measured: AC50

Chain of E-selectin (Homo sapiens) (P16581 whole entry, looked up): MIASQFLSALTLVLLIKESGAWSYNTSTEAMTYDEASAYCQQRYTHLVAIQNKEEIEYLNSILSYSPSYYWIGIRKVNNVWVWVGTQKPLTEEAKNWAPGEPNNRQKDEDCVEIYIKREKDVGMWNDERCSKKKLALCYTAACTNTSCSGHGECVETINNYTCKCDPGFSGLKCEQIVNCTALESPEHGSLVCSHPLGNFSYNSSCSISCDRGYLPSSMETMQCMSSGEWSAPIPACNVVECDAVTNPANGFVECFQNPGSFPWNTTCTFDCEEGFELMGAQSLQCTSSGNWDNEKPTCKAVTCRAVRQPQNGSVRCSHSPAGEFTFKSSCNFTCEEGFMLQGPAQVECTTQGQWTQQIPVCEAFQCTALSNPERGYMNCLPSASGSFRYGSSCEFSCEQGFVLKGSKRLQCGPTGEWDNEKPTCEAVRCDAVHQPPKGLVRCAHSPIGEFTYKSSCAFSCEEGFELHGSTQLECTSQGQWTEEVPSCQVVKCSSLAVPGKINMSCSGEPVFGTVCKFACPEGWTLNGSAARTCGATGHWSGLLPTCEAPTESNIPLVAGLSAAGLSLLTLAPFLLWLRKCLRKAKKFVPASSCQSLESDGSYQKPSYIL

CCN(CC)c1ccc(N=Nc2ccccc2)cc1
active: [1] 13 µM | [5] 12 µM | [6] 4.67 µM | [7] 4.22 µM | [12] 20 µM | [13] 30.6 µM | [14] 13.2 µM | [15] 11.5 µM
inactive: [2] | [3] | [4] | [8] | [9] | [10] | [11]

OCC(F)(F)C(F)(F)C(F)(F)C(F)(F)C(F)(F)C(F)(F)C(F)(F)C(F)(F)CO
active: [1] 38 µM | [5] 30 µM and 44.6 µM | [7] 14.4 µM | [12] 30 µM | [15] 30 µM
inactive: [1] | [3] | [6] | [11] | [12] | [13] | [14] | [15]

CCOC(C=C(C)CCC=C(C)C)OCC
active: [1] 29.3 µM | [5] 28.1 µM | [6] 15.3 µM | [7] 26.5 µM | [11] 32.8 µM | [12] 3.97 µM | [13] 32.1 µM | [14] 30.4 µM | [15] 35.4 µM
inactive: [2] | [3] | [9] | [16]

O=C(O)C(F)(F)OC(F)(F)C(F)(F)OC(F)(F)C(F)(F)OC(F)(F)F
active: [2] 15.4 µM | [6] 17.9 µM | [16] 13.2 µM
not listed: [4] | [17] | [18] | [19] | [20]
inactive: all other assays above

OCCCCC(F)(F)C(F)(F)C(F)(F)C(F)(F)F
not listed: [7] | [10] | [16] | [17] | [18] | [19] | [20]
inactive: all other assays above

O=C(O)C(F)(F)C(F)(F)C(F)(F)C(F)(F)C(F)(F)C(F)(F)C(F)F
active: [2] 6.55 µM | [6] 41.8 µM
not listed: [4] | [8] | [16] | [19] | [20]
inactive: all other assays above

O=C1c2c(O)ccc(Nc3ccc(CCO)cc3)c2C(=O)c2c([N+](=O)[O-])ccc(O)c21
active: [1] 9.19 µM | [4] 20 µM | [5] 20 µM | [6] 13 µM | [7] 6.55 µM | [10] 30 µM | [11] 4.35 µM | [14] 30.4 µM | [15] 10.6 µM
not listed: [16] | [17]
inactive: all other assays above
